Screening results as filed in PubChem BioAssay.
HIF-2a inh – inhibitors of HIF-2a; 786-0 RCC cells HIF-2a reporter, luciferase luminescence, overnight; inhibition, % at 18.8 µM; 360,000 tested, 0.72% active; AID 624352;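 active = inhibition of the luminescence signal of 40% or more relative to plate controls, in a single-dose primary screen at 18.75 µM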
KKLEB cytotox – reduces viability of KKLEB cystic fibrosis airway cells | activity change (cytotoxicity), % at 5 µM | KKLEB CF airway cells viability, ATPlite luminescence, overnight; stronger effect = lower value; cells stimulated with P. aeruginosa culture filtrate | 360,000 tested, 0.36% active | AID 602141;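 active = corrected activity change at or below -50% at 5 µM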
Mdm2 MdmX PPI – human Mdm2/MdmX binding inhibition | O15151+Q00987 | SaOS-2 split-luciferase Mdm2/MdmX complementation, luminescence | inhibition, % at 8 µM | 330,000 tested, 3% active;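 active = inhibition of at least 50% at 8 µM in the primary screen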
ABHD5-PLIN5 inh – blocks binding of human ABHD5 to perilipin-5. Q00G26+Q8WTS1. Split G. princeps luciferase complementation, luminescence, 4 h. inhibition, % at 4 µM. 360,000 tested, 0.78% active. AID 602281;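 active = inhibition above the mean inhibition across every tested compound plus 3 SD, cut at about 22% in these data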
CF NFkB inh – inhibitors of cystic fibrosis induced NF-kB. KKLEB NF-kB-GFP reporter, PAF-induced, GFP fluorescence overnight. inhibition, % at 5 µM. 360,000 tested, 0.86% active. AID 588850;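 active = at least 50% inhibition at 5 µM, scaled per plate between neutral and stimulator controls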;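 note: PAF is a Pseudomonas aeruginosa culture filtrate used as stimulus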
Peg3 promoter – Peg3 promoter activity inhibition | HeLa PEG-Prom luciferase reporter, luminescence, overnight | inhibition, % at 20 µM | AID 588405 | 360,000 tested, 1.7% active;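 active = inhibition of at least 50% at 20 µM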
Hits are given with their value; – = inactive; · = not tested or not shown. In the library only some 4.6% were active in any assay of this set; here they are far more common.

SMILES | HIF-2a inh | KKLEB cytotox | Mdm2 MdmX PPI | ABHD5-PLIN5 inh | CF NFkB inh | Peg3 promoter
CC(=O)OC1CC(OC2C(O)CC(OC3C(O)CC(OC4CCC5(C)C(CCC6C5CCC5(C)C(C7=CC(=O)OC7)C(O)CC65O)C4)OC3C)OC2C)OC(C)C1OC1OC(CO)C(O)C(O)C1O (configuration not stated) | 68.5 | -53.2 | · | – | 90.7 | 107.7
CC(=O)O[C@@H]1CC[C@]2(C)C3CC[C@@]4(C)C(C[C@@H](O)[C@@H]4O)C3[C@@H](OC(C)=O)C[C@H]2C1 (some centres not stated) | – | – | – | – | – | –
CCC1C2Cc3ccc(O)cc3C1(CC)CCN2C (configuration not stated) | – | – | · | – | – | –
COc1ccc(C(c2nnnn2C2CCCCC2)N2CCC3(CC2)C(=O)NCN3c2ccccc2)cc1 (configuration not stated) | – | – | · | – | – | –
CC(=O)O/C(=C1\CC2C3CC=C4CC(OC(C)=O)CCC4(C)C3CCC2(C)C1=O)C(F)(F)F (configuration not stated) | – | – | · | – | – | 63.1
COc1ccc2nc(/N=C/c3c(O)n(-c4cccc(Cl)c4)c(=O)[nH]c3=O)sc2c1 | – | – | – | 22.9 | – | –
CC(C)C[C@@H]1COc2cccc(N3CCN(C)CC3)c2S(=O)(=O)N1 | – | · | · | – | · | ·
CC(C)c1ccc(N2C(=O)NC(=O)/C(=C/C=C/c3ccco3)C2=O)cc1 | – | – | · | 22.1 | 84.0 | 74.4
O=C1CC(N2CCC(n3c(=O)[nH]c4ccccc43)CC2)C(=O)N1Cc1ccccc1 (configuration not stated) | – | – | – | – | – | –
CN1CCc2cc(O)cc3c2[C@H]1Cc1ccc(O)c(O)c1-3 | – | -76.8 | – | – | – | –
CC(=O)n1cc(C=C2C(=O)NC(=O)NC2=O)c2ccccc21 | – | – | – | – | – | –
CCc1ccc(N2C(=O)NC(=O)/C(=C\C=C\c3ccco3)C2=O)cc1 | – | – | – | 22.2 | – | 91.3
CC[C@H]1c2ccccc2[C@@H]2CC[C@H]1N2c1ccccc1 | – | · | · | – | · | ·
CC12CC[C@H]3[C@@H](CCC4(O)C[C@H](O)CCC34/C=N/NC(=O)c3ccccc3Cl)C1(O)CCC2C1=CC(=O)OC1 (some centres not stated) | – | – | – | – | – | –
Cc1cccc(C)c1-n1nnnc1C(c1cc2ccccc2o1)N1CCC(n2c(=O)[nH]c3ccccc32)CC1 (configuration not stated) | – | – | · | – | – | 101.6
COC(=O)[C@@H]1N=C(c2ccc(OC)cc2)O[C@]12C(=O)N(C)c1cccc(Cl)c12 | – | · | · | – | · | ·
C[C@H]1CCC/C=C/[C@@H]2C[C@H](O)C[C@H]2[C@@H](O)/C=C/C(=O)O1 | – | – | · | – | 63.8 | 58.6
COc1ccc(-n2c(O)c(/C=C3\C=Nc4ccc(Br)cc43)c(=O)[nH]c2=O)c(OC)c1 | 44.6 | – | – | – | – | –
CCOC(=O)[C@]12Cc3cc(C)ccc3[C@H]1N(C)C(=O)c1cc(OC)ccc12 | – | · | · | – | · | ·
CCCCN1C(=O)/C(=C/C=C/c2ccco2)C(=O)NC1=S | – | – | · | – | – | –
O=C1C=C(N2CC2)c2ccccc2C1=O | – | – | · | – | 60.2 | –
O=c1[nH]c2ccccc2n1C1CCN(C(c2cc3ccccc3o2)c2nnnn2Cc2ccccc2)CC1 (configuration not stated) | – | -96.3 | · | – | 81.7 | 93.3
O=C1c2ccccc2-c2cc3ccccc3cc21 | – | – | · | – | – | –
COCCNC(=O)Cn1cc(C=C2C(=O)NC(=O)NC2=O)c2ccccc21 | – | – | – | 22.5 | – | –
O=C1NC2C(=CC(O)C(O)C2O)c2cc3c(cc21)OCO3 (configuration not stated) | – | – | · | – | 77.7 | 98.0
SMILES | HIF-2a inh | KKLEB cytotox | Mdm2 MdmX PPI | ABHD5-PLIN5 inh | CF NFkB inh | Peg3 promoter
CC1OC(OC2C(O)CC(OC3C(O)CC(OC4CCC5(C)C(CCC6C5CCC5(C)C(C7=CC(=O)OC7)C(O)CC65O)C4)OC3C)OC2C)CC(O)C1O (configuration not stated) | 72.1 | -53.9 | · | – | 69.7 | 107.3
Cc1cc(C)c(N=Cc2c(O)[nH]c(=O)[nH]c2=O)c(C)c1 | – | – | – | – | – | 51.1
COc1ccc(C2=NCC(=O)N(CC(=O)NCc3ccco3)c3sc4c(c32)CCCC4)cc1 | – | – | – | 38.0 | – | –
O=C1NCN(c2ccccc2)C12CCN(C(c1nnnn1C1CCCCC1)C1CC1)CC2 (configuration not stated) | – | – | · | – | – | –
COc1ccc(N=Cc2c(O)n(Cc3ccccc3)c(=S)[nH]c2=O)c(OC)c1 | – | – | – | – | – | 54.2
CN(C)C(=S)SSC(=S)N(C)C | – | – | · | – | – | 55.9
CC(=O)O[C@H]1CC[C@@]2(C)C(=CC[C@@H]3[C@@H]2CC[C@]2(C)C(=O)CC[C@@H]32)C1 | – | – | – | – | – | –
C=C1C(=O)OC2CCN3CC=C(COC(=O)C(C)(O)C4(CO4)C1C)C23 (configuration not stated) | – | – | · | – | – | –
COC(=O)[C@]12OC[C@]34C([C@@H](O)[C@@H]1O)[C@]1(C)CC(=O)C(O)=C(C)[C@@H]1C[C@H]3OC(=O)[C@H](O)[C@@H]24 (some centres not stated) | 44.9 | – | – | – | – | –
C=CCN1Cc2ccccc2-n2nncc2C1 | – | – | · | – | – | –
C[C@]12CCC3C(CC[C@@H]4C[C@@H](O)CC[C@]34C)C1CC[C@@H]2O (some centres not stated) | – | – | · | – | – | –
CC(C)C1C(C#N)=C(N)Oc2c1c(=O)oc1ccccc21 (configuration not stated) | – | – | · | – | – | –
O=C1NCN(c2ccccc2)C12CCN(C(c1ccccc1OC(F)(F)F)c1nnnn1Cc1ccccc1)CC2 (configuration not stated) | – | – | · | – | – | 91.1
Cc1cc(C)cc(N2C(=O)NC(=O)/C(=C\C=C\c3ccco3)C2=O)c1 | 40.3 | – | · | 23.0 | – | 67.2
CCOC(=O)[C@]12Cc3cc(OC)ccc3[C@H]1N(CCC(=O)OC)C(=O)c1cc(OC)ccc12 | – | · | · | – | · | ·
CC1C(=O)CC2(C(C)C)CC12 (configuration not stated) | – | – | · | – | – | –
COC1CCC(OC2CC(C3(C)CCC4(CC(O)C(C)C(C(C)/C=C(\C)C(=O)C(C)CC(C)C(=O)O)O4)O3)OC3(OC(C4OC(O)(CO)C(C)CC4C)CC3C)C2C)OC1C (configuration not stated) | 74.1 | -75.4 | · | – | 81.9 | 97.8
O=C1NC(=O)C(=Cc2ccc(SC3CCCCC3)o2)C(=O)N1 | 52.4 | – | – | – | – | –
